Screens (PubChem)
HepG2 viability = HepG2 cytotoxicity, counter-screen for TGF-b inhibitors; Potency, µM (highest dose often 46.1 µM), actives largely listed as cytotoxic; HepG2 CAGA-GFP viability, ATP luminescence, 18 h; 0.76% of 410,000 active
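CellTiter-Glo luminescence gave cytotoxicity after 18 hours at 37 degrees C. The cells were HepG2 CAGA-GFP in 1% FBS DMEM, stimulated with 500 pg/mL TGF-beta after compound addition. %Activity was normalised to no-cell wells (complete cell-killing) and DMSO (no toxicity), and curves were fitted and classified.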
HT1080 IDH1KD tx = toxicity to HT-1080 IDH1 knockdown cells (counter line); Potency, µM (titrated, usually from 46.1 µM), usual class: cytotoxic; HT-1080 IDH1 knockdown viability, ATP luminescence, 48 h; 2% of 360,000 active
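In this qHTS, HT-1080 cells depleted of IDH1 are exposed for 48 h at 37 °C to compound titrations. Toxicity is scored from CellTiter-Glo luminescence, with DMSO as full viability and medium alone as none.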
ATXN2 expr inh = ATXN2 expression inhibition | HEK-293 ATXN2-luciferase reporter, luminescence, 24 h | Potency, µM (series often up to 57 µM), most hits filed as inhibitors | 0.72% of 360,000 active; further: nearly all actives have a fitted effect of over 55% in size
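ATXN2-luciferase reporter cells (luciferase flanked by upstream and downstream ATXN2 gene portions) were treated 24 h at 37 °C with compounds at up to 57 uM. SteadyGlo luminescence gave expression; GF-AFC fluorescence gave viability.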
S2 tox = reduces viability in counter-screen for ATXN expression inhibitors; S2 cells (HEK-293 line with an ATXN2-luciferase reporter) viability, CellTiter-Fluor protease fluorescence, 24 h; Potency, µM (highest dose often 56.7 µM), hits mostly cytotoxic; 0.49% of 400,000 active; AID 651635; further: nearly all actives have a fitted effect of over 40% in size
HT1080NT lethal = kills 2HG-producing HT-1080-NT fibrosarcoma cells | HT-1080-NT fibrosarcoma viability, CellTiter-Glo ATP luminescence, 48 h | Potency, µM (series often up to 46.1 µM), hits mostly cytotoxic | 1.6% of 360,000 active;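 further: NT is the 2HG producing partner of a matched IDH1 knockdown line; nearly all actives have a fitted effect of over 55% in size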
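A 48-hour cytotoxicity screen used HT-1080-NT cells plated 2 hours before compound delivery. ATP-based CellTiter-Glo luminescence measured viability, normalized to DMSO and no-cell controls.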
TGFb inhibitor = blocks TGF-b signaling | 1.2% of 410,000 active | AID 588855 | HepG2 CAGA-GFP TGF-b/SMAD3 reporter, GFP fluorescence, 18 h; TGF-beta stimulated, 500 pg/mL final | Potency, µM (titrated, usually from 46.1 µM), hits mostly inhibitors; further: nearly all actives have a fitted effect of over 65% in size
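Smad-responsive CAGA-GFP expression was quantified in HEPG2 cells exposed to compounds and 500 pg/mL final TGF-beta for 18 h at 37 degrees C; unstimulated wells defined full inhibition.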
A number is an active result; 0 = inactive; ? = inconclusive; - = no result given; ! = repeats disagree; [ ] = remark or other dose. Rows were chosen to be rich in hits. Some 3.8% of all compounds tested hit in one or more screens of this group. The call rests on the fitted dose curve; in most records, active means well fitted curve in the direction sought with a large enough effect; inconclusive means small, poorly fitted or top-dose-only effect, or another doubt; inactive means no such curve, though single readings can be large; an effect the other way counts as inactive or inconclusive.

SMILES | HepG2 viability | HT1080 IDH1KD tx | ATXN2 expr inh | S2 tox | HT1080NT lethal | TGFb inhibitor
Cc1ccc(C)c(CSc2nc(-c3ccccc3F)nc3c2Cc2c(CO)cnc(C)c2O3)c1 | 0 | - | 0 | 0 | - | 0
CC(=NNC(=S)N1CCN(C2CCCCCC2)CC1)c1ccccn1 | 0 | ? | 0 | 1.2µM | 21µM | ?
COc1cccc(/C=N/NC(=O)C(=O)NCc2ccco2)c1OC | 0 | 0 | 0 | 0 | 0 | 0
Cc1cnc(-c2cc(N3CCN(C(=O)CCS(C)(=O)=O)CC3)ncc2Cl)c(C)c1 | - | - | 0 | - | - | -
Cc1cccc(N(C)S(=O)(=O)c2nnc(NC(=O)C(C)Oc3ccccc3)s2)c1 (stereo not drawn) | 0 | - | - | - | - | 0
CCN(Cc1ccccc1)C(=O)Nc1ccc2c(c1)N(C)C(=O)c1ccccc1S2 | 0 | - | - | - | - | 0
CC(C)CN1CCC(C(=O)NC(c2ccc(F)cc2)c2ccc3ccccc3n2)CC1 (stereo not drawn) | 0 | 0 | 0 | ? | 0 | 0
CC(NCCCOc1cccc2ccccc12)c1ccccc1 (stereo not drawn) | 20µM | ? | - | ? | ? | ?
N#CC[C@H](C1CCCC1)n1cc(-c2ncnc3[nH]ccc23)cn1 | - | - | 0 | - | - | -
Cn1c(=NC(=O)CCl)sc2ccccc21 | 11µM | 6.5µM | ? | 32µM | 5.8µM | ?
C=CCOc1ccc(-c2nc3c(c(=O)[nH]c(=O)n3CCCC)n2C)cc1Br | 0 | 0 | 0 | 0 | 0 | 0
S=c1[nH]cnc2sc(Nc3ccccc3)nc12 | 0 | 0 | - | 11µM | 0 | 0
CCn1cc(C(=O)N2CCN(c3cccc(C(F)(F)F)c3)CC2)c2cc(OC)c(OC)cc2c1=O | 0 | - | ? | 0 | - | ?
COc1cccc(-c2nc3c(C#N)c[nH]n3c2NC2CCCC2)c1OC | 0 | - | 0 | ? | - | 0
COc1ccc(C(C)=O)c(O)c1 | - | - | 15µM | - | - | -
CCCCOc1ccc(C(=O)Nc2cccc(-c3nc4cccnc4s3)c2)cc1 | 0 | - | - | - | - | 0
Cc1cc(C)c(NS(=O)(=O)c2cccc3cccnc23)c(C)c1 | 0 | 0 | 0[11.3 µM] | 0 | 0 | 0
COc1cc(-c2onc3ccc(Br)cc23)cc(OC)c1OC | 0 | 1.8µM | 0 | ? | 1.8µM | 0
CC1=CC2=NC(=O)/C(=C\c3ccc(-c4cccc(Cl)c4)o3)C(=N)N2O1 | 0 | 8.2µM | 0 | ? | 10.3µM | 0
COc1ccc(-c2cnc3c(NC=O)cc(-c4ccc(F)cc4)cn23)cc1OC | 0 | ? | 0 | ? | ? | ?
CN1CCN(Cc2nc3ccccc3c(=O)n2Cc2nc(-c3ccc4ccccc4c3)cs2)CC1 | 16µM! | 3.7µM | ? | - | 5.8µM | ?
O=C1C=C(c2ccc3ccccc3c2)C[C@@H](c2ccc(Cl)cc2)C1 | 0 | 0 | 0 | 0 | 0 | ?
CSc1nc(Cl)cc(Nc2ccc(O)cc2)n1 | 0 | 13µM | 0 | ? | 16µM | ?
C/C(Cn1cnc([N+](=O)[O-])n1)=N\NC(=O)c1ccccc1 | 0 | 0 | 0 | 0 | 0 | 0
Cc1ccc2nc(NC(=O)c3ccc(OCC4CCCO4)cc3)sc2c1 (stereo not drawn) | 0 | 7.31µM | 0 | 0 | 0 | 0
SMILES | HepG2 viability | HT1080 IDH1KD tx | ATXN2 expr inh | S2 tox | HT1080NT lethal | TGFb inhibitor
CC(=O)c1ccc(NC(=O)c2cccc(NC(=O)N3CCSc4ncccc43)c2)cc1 | 0 | - | - | - | - | 0
Cc1cc(C)nc(Nc2nc(C(N)Cc3ccccc3)cs2)n1 (stereo not drawn) | 0 | 7.3µM | 0 | ? | 5.8µM | ?
Cc1ccc(NC(=O)Cc2nnc(SCC(=O)c3ccc(Br)cc3)n2C)cc1 | 0 | 11µM | 0 | ? | ? | 0
O=S(=O)(Nc1nc(-c2sccc2Cl)cs1)c1cc(Cl)ccc1Cl | 0 | 0 | 0 | ? | 0 | 11µM
CCN(CC)c1cc2c(cc1F)c(=O)c(S(=O)(=O)c1cccc(C)c1)cn2C | 0 | - | - | - | - | ?
O=c1cc(CCl)nc2sc3ccccc3n12 | 16µM | ? | 0[11.3 µM] | ? | 16µM | ?
CSc1nc2ccc(NC(=O)c3ccccn3)cc2s1 | 0 | 11.6µM | ? | 0 | 14.6µM | 0
CC(C)Oc1ccc(C(CCNCc2ccc(O)cc2)c2ccccc2)cc1 (stereo not drawn) | 0 | ? | ? | - | ? | 14.1µM
Cc1cccc(NC(=O)COc2ccccc2C(=O)Nc2ccccc2)c1 | - | 0 | - | - | 0 | -
Cc1ccc(CNC(=O)C2CC(c3cc(C(F)(F)F)cc(C(F)(F)F)c3)=NO2)o1 (stereo not drawn) | 0 | 23µM | 0 | 0 | ? | 0
COc1cccc(/C=N/NC(=O)C(=O)N/N=C/c2cccc(OC)c2O)c1O | 0 | 0 | 0 | 0 | 0 | 0
O=S(=O)(c1ccc2[nH]c3c(c2c1)CCCCC3)N1CCN(c2cccc(Cl)c2)CC1 | 0 | - | 0 | 0 | - | ?
Cc1cc(C)nc(-n2nc(C)c(Sc3ccc(F)cc3)c2N)n1 | 0 | 5µM | 0 | ? | 4µM | ?
CNC(=O)[C@@H]1C[C@H](Sc2nc3ccccc3[nH]2)CN1Cc1ccccc1C(F)(F)F | - | - | - | 0 | - | -
Cc1cccc(COC[C@H](Cc2ccccc2)N2CCN(C(=O)c3ccc(Cl)c(Cl)c3)CCC2=O)c1 | - | 16µM | 0 | ? | ? | -
Cc1ncc2c(c1CNC(=O)c1ccc3c(c1)OCO3)CCN(C(=O)c1ccc3ccccc3c1)C2 | - | - | - | 0 | - | -
O=c1cc(-c2ccccc2Cl)oc2c(NS(=O)(=O)c3cc(Cl)cc(Cl)c3O)ccc(O)c12 | 10µM | ? | ? | 32µM | 3.3µM | 6.3µM
CC(C)(Oc1ccc(Cl)cc1)C(=O)OCCCOC(=O)C(C)(C)Oc1ccc(Cl)cc1 | - | - | 0 | 0 | - | -
CSc1nc2ccccc2cc1/C=C(\C#N)c1cccc(C)c1 | 0 | 5.2µM | 0 | 0 | ? | 0
CCOc1cc(CNc2ccc3c(c2)OCCO3)cc(Br)c1OC | 0 | 1.5µM | 0 | ? | 2.3µM | ?
O=C(c1nnsc1S(=O)c1ccc(Cl)cc1)N1CCOCC1 (stereo not drawn) | 0 | ? | 0[11.3 µM] | - | 13µM | ?
Nc1ccc2c(c1)CN1C(=O)c3ccccc3C1=N2 | - | - | 13µM | ? | - | -
CCC(=O)/C=C1/Sc2ccccc2N1CC | 0 | 0 | 0 | 0 | 0 | 0
COc1ccc(O)c(/C=N/NC(=O)c2ccc(N3CCCC3=O)cc2)c1 | 0 | 23µM | 25µM | 0 | ? | 0
COc1ccc2c(c1)CCc1cnc(-n3ncc(C(=O)NCCCN4CCOCC4)c3C)nc1-2 | - | - | - | 0 | - | -
